# Experimental data as given in PMC8384837, “Expanding the binding specificity for RNA recognition by a PUF domain”.
# Columns and labels:
# Experiment in all cases: yeast three-hybrid, YBZ-1, SC-Leu-His + 0.5 mM 3-AT, 4 days
# Conditions in all cases: tags: N-Gal4 AD-HA kept; label: inside an RPR1-promoter hybrid RNA with tandem MS2 sites; ssRNA
# PUM1 PUF domain R5-GPR = PUM1 PUF domain R5-GPR (Homo sapiens, UniProt Q14671 828-1176, C1007G;R1008P;Q1011R)
# In short: (§1)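 Sequencing with Illumina followed PCR amplification of the repeat regions from transformants grown four days on SC-Leu (input) or SC-Leu-His + 0.5 mM 3-AT (selection). The transformants were strain YBZ-1 with a LexA–MS2 coat fusion and a HIS3 reporter, carrying Pumilio-1 PUF domain libraries and matching RNA elements. The interaction score is the log change in variant frequency from input to selection, computed in log2 with a pseudocount of 1 for absent variants.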
# PUM1 PUF domain R5-ERG = PUM1 PUF domain R5-ERG (Homo sapiens, UniProt Q14671 828-1176, C1007E;Q1011G)
# Sequence of PUM1 PUF domain R5-ERG (Q14671 828-1176 C1007E/Q1011G): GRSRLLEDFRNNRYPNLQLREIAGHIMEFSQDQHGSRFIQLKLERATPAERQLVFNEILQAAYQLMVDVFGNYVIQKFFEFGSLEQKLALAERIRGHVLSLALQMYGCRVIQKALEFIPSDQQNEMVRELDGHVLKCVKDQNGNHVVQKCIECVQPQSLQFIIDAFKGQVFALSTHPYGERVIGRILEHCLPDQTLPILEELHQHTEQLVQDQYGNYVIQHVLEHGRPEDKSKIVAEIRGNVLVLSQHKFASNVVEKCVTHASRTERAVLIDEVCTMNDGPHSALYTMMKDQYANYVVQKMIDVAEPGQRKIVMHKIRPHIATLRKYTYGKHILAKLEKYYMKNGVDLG
# In short: as §1
# PUM1 PUF domain R5-KSQ = PUM1 PUF domain R5-KSQ (Homo sapiens, UniProt Q14671 828-1176, C1007K;R1008S)
# Sequence of PUM1 PUF domain R5-KSQ (Q14671 828-1176 C1007K/R1008S): as the sequence (Q14671 828-1176 C1007E/Q1011G) above, with E180K, R181S, G184Q counted along it
# In short: as §1
# PUM1 PUF domain R5-LHV = PUM1 PUF domain R5-LHV (Homo sapiens, UniProt Q14671 828-1176, C1007L;R1008H;Q1011V)
# In short: as §1
# PUM1 PUF domain R5-RGR = PUM1 PUF domain R5-RGR (Homo sapiens, UniProt Q14671 828-1176, C1007R;R1008G;Q1011R)
# In short: as §1
# PUM1 PUF domain R7-KPM = PUM1 PUF domain R7-KPM (Homo sapiens, UniProt Q14671 828-1176, S1079K;N1080P;E1083M)
# Sequence of PUM1 PUF domain R7-KPM (Q14671 828-1176 S1079K/N1080P/E1083M): as the sequence (Q14671 828-1176 C1007E/Q1011G) above, with E180C, G184Q, S252K, N253P, E256M counted along it
# In short: as §1
# PUM1 PUF domain R1-RLE = PUM1 PUF domain R1-RLE (Homo sapiens, UniProt Q14671 828-1176, S863R;R864L;Q867E)
# Sequence of PUM1 PUF domain R1-RLE (Q14671 828-1176 S863R/R864L/Q867E): as the sequence (Q14671 828-1176 C1007E/Q1011G) above, with S36R, R37L, Q40E, E180C, G184Q counted along it
# In short: as §1
# PUM1 PUF domain R6-CFE = target: T1, PUM1 PUF domain R6-CFE (Homo sapiens, UniProt Q14671 828-1176, N1043C;Y1044F;Q1047E)
# T1 sequence: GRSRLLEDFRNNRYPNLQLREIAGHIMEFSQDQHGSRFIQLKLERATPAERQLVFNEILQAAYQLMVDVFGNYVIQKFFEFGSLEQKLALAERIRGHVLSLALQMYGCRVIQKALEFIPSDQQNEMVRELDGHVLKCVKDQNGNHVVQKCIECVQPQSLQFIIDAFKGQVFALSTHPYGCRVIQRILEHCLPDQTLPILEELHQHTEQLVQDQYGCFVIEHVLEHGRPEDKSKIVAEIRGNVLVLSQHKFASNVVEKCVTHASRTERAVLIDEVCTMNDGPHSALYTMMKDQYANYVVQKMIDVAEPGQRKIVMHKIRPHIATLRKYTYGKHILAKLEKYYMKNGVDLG
# In short: as §1
# PUM1 PUF domain R4-SRV = PUM1 PUF domain R4-SRV (Homo sapiens, UniProt Q14671 828-1176, N971S;H972R;Q975V)
# In short: as §1
# PUM1 PUF domain R4-FGA = PUM1 PUF domain R4-FGA (Homo sapiens, UniProt Q14671 828-1176, N971F;H972G;Q975A)
# In short: as §1
# Sequence of PUM1 PUF domain R5-GPR (Q14671 828-1176 C1007G/R1008P/Q1011R): as the sequence (Q14671 828-1176 C1007E/Q1011G) above, with E180G, R181P, G184R counted along it
sequence,measurement,setting,value
GGCUAGAACUAGUGGAUCCCCCGGCGCCCGGCGGCUCGAGCCCGGGUAAGUGUCAAUAGUCUGCAUGCCGCCGGGCGCCAUGCCUGCAGGUCGACUCUAGAAAACAUG,binding signal,PUM1 PUF domain R5-GPR,4.4 log2 enrichment (interaction score)
same,binding signal,PUM1 PUF domain R5-ERG,2.14 log2 enrichment (interaction score)
same,binding signal,PUM1 PUF domain R5-KSQ,5.03 log2 enrichment (interaction score)
same,binding signal,PUM1 PUF domain R5-LHV,1.43 log2 enrichment (interaction score)
same,binding signal,PUM1 PUF domain R5-RGR,3.52 log2 enrichment (interaction score)
GGCUAGAACUAGUGGAUCCCCCGGCGCCCGGCGGCUCGAGCCCGGGUAAGUGUUAAUAGUCUGCAUGCCGCCGGGCGCCAUGCCUGCAGGUCGACUCUAGAAAACAUG,binding signal,PUM1 PUF domain R5-GPR,2.39 log2 enrichment (interaction score)
same,binding signal,PUM1 PUF domain R5-RGR,3.07 log2 enrichment (interaction score)
GGCUAGAACUAGUGGAUCCCCCGGCGCCCGGCGGCUCGAGCCCGGGUAAGUCUAAAUAGUCUGCAUGCCGCCGGGCGCCAUGCCUGCAGGUCGACUCUAGAAAACAUG,binding signal,PUM1 PUF domain R7-KPM,3.19 log2 enrichment (interaction score)
GGCUAGAACUAGUGGAUCCCCCGGCGCCCGGCGGCUCGAGCCCGGGUAAGUGUAAAUCGUCUGCAUGCCGCCGGGCGCCAUGCCUGCAGGUCGACUCUAGAAAACAUG,binding signal,PUM1 PUF domain R1-RLE,2.67 log2 enrichment (interaction score)
GGCUAGAACUAGUGGAUCCCCCGGCGCCCGGCGGCUCGAGCCCGGGUAAGUGGAAAUAGUCUGCAUGCCGCCGGGCGCCAUGCCUGCAGGUCGACUCUAGAAAACAUG,binding signal,PUM1 PUF domain R6-CFE,2.88 log2 enrichment (interaction score)
GGCUAGAACUAGUGGAUCCCCCGGCGCCCGGCGGCUCGAGCCCGGGUAAGUGUAUAUAGUCUGCAUGCCGCCGGGCGCCAUGCCUGCAGGUCGACUCUAGAAAACAUG,binding signal,PUM1 PUF domain R4-SRV,1.19 log2 enrichment (interaction score)
same,binding signal,PUM1 PUF domain R4-FGA,2.95 log2 enrichment (interaction score)
